Screening results: PubChem, several laboratories
CHT PAM = CHT positive allosteric modulators, primary screen, cell-based, membrane potential dye, choline EC20 | CHT-expressing cells; hits give high values; LV-AA mutant CHT in HEK293 cells | hit rate 0.49% among 310,000 | B-score at 10 µM;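 active = initial fluorescence not abnormally high and integrated response B-score, plate-corrected, over 3 SD above library mean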
Target sequence (Q9GZV3 whole entry, looked up): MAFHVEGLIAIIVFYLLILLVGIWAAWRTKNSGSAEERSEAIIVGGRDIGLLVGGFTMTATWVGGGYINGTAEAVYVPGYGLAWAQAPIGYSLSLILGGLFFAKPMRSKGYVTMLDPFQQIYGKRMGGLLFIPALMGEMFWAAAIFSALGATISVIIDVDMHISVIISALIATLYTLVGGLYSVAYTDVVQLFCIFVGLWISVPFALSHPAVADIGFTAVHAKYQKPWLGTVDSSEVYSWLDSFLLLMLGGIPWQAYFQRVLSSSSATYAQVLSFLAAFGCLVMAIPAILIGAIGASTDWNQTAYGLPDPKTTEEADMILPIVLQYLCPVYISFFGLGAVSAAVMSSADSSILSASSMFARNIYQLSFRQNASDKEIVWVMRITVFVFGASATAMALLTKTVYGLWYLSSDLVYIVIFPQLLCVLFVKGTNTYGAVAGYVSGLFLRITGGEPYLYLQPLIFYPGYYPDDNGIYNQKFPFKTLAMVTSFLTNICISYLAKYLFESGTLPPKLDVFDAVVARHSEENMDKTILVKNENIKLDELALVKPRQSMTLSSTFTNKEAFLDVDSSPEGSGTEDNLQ
Mot1-301 SUMO = yeast Mot1-301 growth rescue at high temperature, primary screen, SUMOylation pathway inhibitor project, S. cerevisiae, ATP luminescence, 38.5C. hit rate 1% among 320,000. S. cerevisiae Mot1-301 growth rescue; percent above DMSO median, 100 means doubled. growth rescue, % at 18.8 µM. AID 2716, 2010;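 active = every valid replicate shows activation above 250% relative to neutral control wells; inactive = the rest, any valid replicate at or below 250%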;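 note: OY570 slx delta 5 strain wells were the positive control but not used for scaling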
NALP1 yeast inh = NALP1 inflammasome inhibitors in reconstituted yeast, colorimetric, S. cerevisiae, triplicate retest; S. cerevisiae NALP1/ASC/caspase-1 growth, X-gal OD620, 72 h; inhibition, % at 10 µM; hit rate 0.61% among 280,000; in the data active = inhibition mostly above about 24%, no sharp cut-off; inactive = mostly below about 32%
NLRP3 yeast inh = NALP3 inflammasome inhibitors in reconstituted yeast, primary screen, luminescence, uHTS | Yeast reconstituted NLRP3/ASC/caspase-1, beta-gal luminescence, 24 h | hit rate 0.39% among 330,000 | inhibition, % at 10 µM;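 active = inhibition of 50% or more; inactive = inhibition below 50%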;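 note: plate controls were induced DMSO wells for no effect and uninduced yeast grown without galactose for full effect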
Bfl-1 A1 inh = caspase 3/7 activation in MEF A1-2A-BIM cells, primary screen, A1 inhibitor project, cell-based, luminescence, HTS; Caspase-Glo 3/7 luminescence, 3 h; percent of clofoctol response, vehicle zero; caspase activation, % (no concentration beside the values); hit rate 0.066% among 330,000; AID 2462, 2010;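 active = over half of replicate activation scores above 10%, or exactly half above 10 with the replicate mean above 10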
CHT inh = inhibitors of human choline transporter CHT | High affinity choline transporter 1 (Homo sapiens), Q9GZV3 | CHT-expressing cells, membrane potential dye, choline response; hits give low values | B-score at 10 µM | hit rate 0.86% among 310,000 | AID 488975, 2010;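 active = B-score over 3 SD under the library average, and starting fluorescence ratio not unusually high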;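 note: choline stimulus applied at its EC90 after an EC20 pre-addition; B-score computed on integrated fluorescence ratio after choline addition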
Numbers without * were called inactive; i = inactive; u = inconclusive; x = no result given; + = active, no number. Shown are actives, neighbours in structure and some others; about 3% of the full set was active somewhere.

SMILES | CHT PAM | Mot1-301 SUMO | NALP1 yeast inh | NLRP3 yeast inh | Bfl-1 A1 inh | CHT inh
O=C(O)c1ccccc1NS(=O)(=O)c1ccc2c3c(cccc13)C(=O)N2 | i | -12 | 4 | 12 | -1 | i
CCOC(=O)c1cc(-c2cccc([N+](=O)[O-])c2)n[nH]1 | i | 68 | 30* | 23 | -1 | i
Oc1c(CN2CCN(c3ccccn3)CC2)cc(Cl)c2cccnc12 | i | 105 | 79* | 37 | 0 | i
COCCCNC(=O)c1ccc(S(=O)(=O)c2ccc(Cl)cc2)c(NC(C)=O)c1 | i | 45 | 13 | 14 | 0 | i
Cc1ccc([C@H]2C(C(=O)O)=CC[C@@H](c3ccc(Cl)cc3)N2S(=O)(=O)c2ccccc2C)cc1 | x | 341* | x | 13 | 0 | x
CCOc1cc(/C=C/C(=O)N(CC)CC(=O)NCc2cccs2)cc(Cl)c1OC | i | -5 | x | 5 | 0 | i
C/C(=N\NC(=O)COc1ccccc1[N+](=O)[O-])c1cccc(NC(=O)c2ccncc2)c1 | i | -14 | 3 | 16 | 1 | i
CCN(CC(=O)NCc1cccs1)c1ccc(S(=O)(=O)N2CCN(C)CC2)cn1 | i | 2 | 39* | 17 | 0 | i
CC(C)(C)c1cc(C(=O)NCCN2CCCC2)cc(C(C)(C)C)c1 | i | -4 | 108* | 16 | 0 | i
Cc1cccc(N2C(=O)CC(Sc3nnc(C)s3)C2=O)c1 (centres undefined) | i | 32 | 35* | 20 | 0 | i
COc1cc(/C=N/NC(=O)c2ccoc2C)ccc1O | i | -12 | 6 | -16 | -7 | i
CCC(C)NS(=O)(=O)c1ccc(S(=O)(=O)N(CC(=O)Nc2ccccc2)Cc2ccco2)cc1 (centres undefined) | i | 5 | 42* | 14 | -1 | i
COc1ccc(S(=O)(=O)NCCSCc2ccco2)cc1 | i | 2 | 34* | 5 | 0 | i
Cc1[nH]n(-c2ccccc2)c(=O)c1C(C[N+](=O)[O-])c1ccc(F)cc1 (centres undefined) | i | 173 | 109* | 31 | 0 | i
O=C(Nc1ccncc1)Nc1ccc(Cl)cc1Cl | i | -1 | 30* | 23 | 1 | i
O=C(O)c1cccc(Cn2c(Cl)c(/C=N/Nc3ccccc3)sc2=O)c1 | i | 279* | 14 | 8 | 0 | i
CCCCCC(=O)Nc1ccc(C2C(=O)c3ccccc3C2=O)cc1 | i | 192 | 13 | 18 | -3 | i
O=C(NS(=O)(=O)c1ccccc1)c1ccccc1 | i | 203 | 2 | 8 | 0 | i
Cc1nnsc1Sc1ccccc1C(=O)O | i | 376* | 13 | 10 | 0 | i
COc1ccc(C(=O)NN2CCOCC2)cc1 | i | -11 | 16 | -2 | -1 | i
CN(CCOCCOc1ccc(F)cc1)Cc1ccccc1 | i | -1 | 19 | 20 | 0 | i
CCN1CCN(CCCNC(=O)c2ccc(NC(=O)C3=C(C)OCCS3)cc2)CC1 | i | -7 | 2 | 5 | u | i
CCCC1=Nc2cc(C(=O)N3CCN(c4ccccn4)CC3)ccc2Sc2ccc(C)cc21 | i | 3 | 20 | 8 | 0 | i
Cn1cnc([N+](=O)[O-])c1S(=O)(=O)c1cccc(Cl)c1 | i | 15 | 66* | -28 | 7.8* | i
Nc1ccc(/C=C/C(=O)c2ccco2)cc1 | i | -6 | 29 | 8 | 0 | i
SMILES | CHT PAM | Mot1-301 SUMO | NALP1 yeast inh | NLRP3 yeast inh | Bfl-1 A1 inh | CHT inh
O=C(O)c1ccc(N=N/C(=N\Nc2ccc(C(=O)O)cc2)c2ccccc2)cc1 | i | -1 | x | 33 | 0 | i
Cc1ccc([N+](=O)[O-])cc1N/C=C1\CCCCC1=O | i | + | 18 | 20 | 0 | i
CC(C)C[C@@]12C(=O)N(c3cccc(F)c3)C(=O)N1[C@H](c1ccc(Cl)cc1)[C@@H]1C(=O)N(C3CCCCC3)C(=O)[C@@H]12 | i | 112 | x | 7 | 0 | i
COC(=O)C(Cc1cccc(C)n1)(c1ccccc1)c1ccccc1 | i | -11 | 19 | x | 1 | i
Cc1cc(C)cc(-n2ncc3c2CCCC3NC(=O)CN2CCCCC2=O)c1 (centres undefined) | i | -6 | 6 | 12 | 1 | i
Cc1ccc(S(=O)(=O)Nc2ccccc2C(=O)N2CCCCCC2)cc1 | i | 39 | 7 | -3 | 1 | i
COc1ccccc1OCCn1c(=O)n(C)c2ccccc21 | i | 345* | 6 | 8 | -1 | i
CCOC(=O)NN=C1CN(S(=O)(=O)c2ccc(C)cc2)C1 | i | -8 | -60 | 13 | 0 | i
CCOc1ccc(C(Nc2cccnc2)c2cc(Cl)c3cccnc3c2O)cc1 (centres undefined) | i | -5 | 44* | 21 | 1 | i
CC(/C=N/NC(=O)c1ccc(Br)cc1)=C\c1ccccc1 | i | 21 | 36* | 8 | -1 | i
CCCCCCCCCCC[N+](C)(C)CC/C=C1/c2ccccc2Sc2ccc(Cl)cc21 | i | 29 | 14 | 14 | u | i
CCc1c(C)nc2ncnn2c1Nc1ccc(C#N)c(Cl)c1 | i | -5 | 30* | 2 | 0 | i
CCn1c(C)c(C(C)=O)c(N2CCN(c3cccc(Cl)c3)CC2)nc1=S | i | 585* | 1 | 21 | -1 | i
CN(C)CCCN(C(=O)c1ccc2c(c1)CCCC2)c1nc2ccc(F)cc2s1 | i | -12 | 47* | 41 | 0 | i
CC(=O)c1cc(F)c(N2CCOCC2)cc1C | i | 391 | 44* | 27 | 0 | i
CC(=O)OC(C)=O | x | -22 | x | 6 | 0 | x
Clc1ccc2nc(CSCc3ccccc3)cn2c1 | i | -4 | 1 | 35 | 1 | i
O=C(O)CN1C(=O)/C(=C\c2cc(Br)ccc2OCc2ccc(Cl)cc2)SC1=S | i | 11 | 19 | x | -1 | i
COc1ccc2[nH]c3c(c2c1)CCNC3(C)CCc1ccc(Cl)nc1 (centres undefined) | i | -4 | -1 | 7 | 0 | i
O=C(COC(=O)CCS(=O)(=O)c1ccccc1)Nc1ccc(N2CCCCC2)cc1 | x | 9 | x | 17 | 0 | x
CC[C@]1(c2ccccc2OC)ON(c2ccccc2C(F)(F)F)C1=O | x | 225 | x | 36 | 2 | x
